This is an account of results in PubChem BioAssay.

Unmarked numbers belong to inactive results. Active and inactive are the calls of the source.

The test in a line: CREB reporter modulators under forskolin, primary screen, cell-based, PC12, CRE-LacZ reporter, forskolin-stimulated (AID 1146).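 Further: PC12 cells with 6xCRE LacZ reporter stimulated by forskolin 10 µM; beta-galactosidase reporter signal reflecting CREB driven transcription.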 The note with it: luminescence, 4.5 h, higher = more signal, called active from +8 up or from −8 down.
For `COc1cc2c(cc1O)C(c1cccs1)N(Cc1cc3c(cc1Br)OCO3)CC2` (stereo not drawn), the z-score was 0.726. On to `CCC#CCN(Cc1ccccc1Br)[C@H](/C=C/C1CC1)[C@@H](O)Cc1ccccc1`, for which the z-score was -0.835. In the case of `COC(=O)[C@@]1(Cc2ccccc2)[C@H]2c3cc(C(=O)N4CCCC4)n(CCc4ccccn4)c3C[C@H]2CN1C(=O)c1ccccc1`, the z-score is 0.755. With `CCCCC(CC)C(O)C1C=CC2C(=O)N(c3ccccc3)C(=O)C2N1Nc1ccccc1F` (stereo not drawn) the figure was -0.208; with `[N-]=[N+]=Nc1ccccc1[C@@H]1OC(c2ccc(OCCCO)cc2)=N[C@]1(Cc1ccccc1)C(=O)N1CCCCC1`, -0.894; with `CC1CC/C=C\[C@H]2OC34C=CCN(C(C)C)C(=O)[C@H]3N(CCO)C(=O)[C@@H]4C2C(=O)O1` (stereo partly drawn), -0.599. With `CCOC(=O)C1=C[C@@H](C(C)(C)C)N(S(=O)(=O)c2ccc(C)cc2)[C@H]1c1cccc2ccccc12`, the z-score was 0.705. With `CC(C)[Si]1(C(C)C)OCc2cc(-c3ccc(-c4ccc(Cl)c(Cl)c4)o3)nc(-c3ccccc3)c21` the figure was -0.272; with `CCCCCCc1nc(Cc2cc(OC)c(OC)c(OC)c2)cc2c1[Si](C(C)C)(C(C)C)OC2`, -0.419; with `C=CC[C@@H](OC(=O)Nc1ccc(SC)cc1)c1ccc(O)c(F)c1`, 3.13.

With `Cc1ccc(NN2C(C(O)c3c(F)cccc3Cl)C=CC3C(=O)N(C4CCCCC4)C(=O)C32)cc1` (stereo not drawn), the z-score is 0.355.

With `COc1ccc([Si](C)(C)[C@@H]2[C@@H](CC(=O)N(CCO)Cc3ccccc3)O[C@]3(C(=O)N(Cc4cccc(N5CCCCC5=O)c4)c4ccccc43)[C@H]2C)cc1`, the z-score was 0.708.

Consider `NC(=O)[C@H]1[C@@H]2C(=O)O[C@@H](c3ccccc3)[C@@H](c3ccccc3)N2[C@@H](c2ccc(OCCO)cc2)[C@]12C(=O)Nc1ccc(C#CCCO)cc12`, for which the z-score was 0.776. Then `COc1cc(C(O)C2C=CC3C(=O)N(C)C(=O)C3N2Nc2ccccc2)cc(OC)c1OC` (stereo not drawn), with -0.944; and `C#Cc1cc2ccccc2oc1=O`, with 6.19; and `CC(=O)NCCCC[C@@H]1NC(=O)[C@@H]2C[C@H](C(=O)NCCCCCN)[C@H](c3cccc(OCCO)c3)N2C1=O`, with -0.892. Then `COc1ccc(CCNC(=O)[C@@]2(c3ccc([N+](=O)[O-])cc3)CC(=O)N(C3CCCCC3)[C@@H]2c2ccc(CO)cc2)cc1`, with -1.11. With `NCCCCCNC(=O)[C@@H]1C[C@@H]2C(=O)N[C@@H](CCCCN)C(=O)N2[C@@H]1c1ccc(O)cc1` the figure was -0.878. In the case of `NCCCCCNC(=O)[C@H]1C[C@H]2C(=O)N3CCC[C@H]3C(=O)N2[C@H]1c1cccc(OCCO)c1`, the z-score is -0.0024. Then `COCCOC(=O)N1C(=O)[C@@]2(c3cc(C#CCCO)ccc31)[C@H](c1ccc(OCCO)cc1)N1[C@H](c3ccccc3)[C@H](c3ccccc3)OC(=O)[C@H]1[C@@H]2C(=O)Nc1nc2ccccc2s1`, with -0.267; and `COC(=O)C1=CC(CCCO)=CC(c2cccs2)N(C)C=C1C(=O)OC` (stereo not drawn), with -0.217; and `COCCOC(=O)N1C(=O)[C@@]2(c3cc(C#CC4(O)CCCCCC4)ccc31)[C@H](c1ccc(O)cc1)N1[C@H](c3ccccc3)[C@H](c3ccccc3)OC(=O)[C@H]1[C@@H]2C(=O)N1CCN(c2ncccn2)CC1`, with 0.0053. Consider `COc1ccc([Si](C)(C)[C@@H]2[C@@H](CCO)O[C@]3(C(=O)N(Cc4cccc(NC(=O)[C@H](C)O)c4)c4ccccc43)[C@H]2C)cc1`, for which the z-score was -1.88.

For the compound `Cc1ccc(S[C@]2(C(=O)O)CC(=O)N(C3CCCCC3)[C@@H]2c2ccc(CO)cc2I)cc1`, the z-score was 2.76. With `O=C1C[C@]2(c3ccc([N+](=O)[O-])cc3)C(=O)N(C3CC3)c3cc(CO)ccc3[C@H]2N1CC12CC3CC(CC(C3)C1)C2` the figure was 1.23; with `COCCCNC(=O)[C@@]1(Sc2ccc(C)cc2)CC(=O)N(C2Cc3ccccc3C2)[C@@H]1c1ccc(CO)cc1`, 1.95.

As to `O=C1OCCC=C[C@H]2OC34C=CCN(c5ccc6ccccc6c5)C(=O)[C@H]3N(CCCO)C(=O)[C@@H]4C12` (stereo partly drawn), the z-score was -0.301. Then `COC(=O)[C@@]1(Cc2ccc(F)cc2)[C@H]2c3cc(C(=O)N(C)C)n(CCc4ccc(OC)c(Br)c4)c3C[C@H]2CN1C(=O)c1ccccc1`, with 124 (active).
